“And” between values parts separate entries of the source, which are not always exact repeats. Equal entries are not always repeated.
Experiments:
Format in all cases: functional
[1] = biological target: Solute carrier family 2, facilitated glucose transporter member 1 (Homo sapiens) (UniProt P11166); assay: ST_JUDE_LEISH: Cytotoxicity at 2uM final concentration against transgenic Leishmania Mexicana promastigotes LmGLUT1 that are glucose transport deficient and complemented with the human glucose transporter GLUT1. Activity is measured by DNA content using SYBR green in vitro
[2] = biological target: Hexose transporter 1 (Plasmodium falciparum) (UniProt O97467); assay: ST_JUDE_LEISH: Cytotoxicity at 2uM final concentration against transgenic Leishmania Mexicana promastigotes LmPfHT that are glucose transport deficient and complemented with the Plasmodium falciparum hexose transporter. Activity is measured by DNA content using SYBR green in vitro
[3] = biological target: Glucose transporter (Leishmania mexicana) (UniProt O61059); assay: ST_JUDE_LEISH: Cytotoxicity at 2uM final concentration against transgenic Leishmania Mexicana promastigotes LmGT2 that are glucose transport deficient and complemented with the L. Mexicana glucose transporter 2. Activity is measured by DNA content using SYBR green in vitro

Chain of Solute carrier family 2, facilitated glucose transporter member 1 (Homo sapiens) (P11166 whole entry): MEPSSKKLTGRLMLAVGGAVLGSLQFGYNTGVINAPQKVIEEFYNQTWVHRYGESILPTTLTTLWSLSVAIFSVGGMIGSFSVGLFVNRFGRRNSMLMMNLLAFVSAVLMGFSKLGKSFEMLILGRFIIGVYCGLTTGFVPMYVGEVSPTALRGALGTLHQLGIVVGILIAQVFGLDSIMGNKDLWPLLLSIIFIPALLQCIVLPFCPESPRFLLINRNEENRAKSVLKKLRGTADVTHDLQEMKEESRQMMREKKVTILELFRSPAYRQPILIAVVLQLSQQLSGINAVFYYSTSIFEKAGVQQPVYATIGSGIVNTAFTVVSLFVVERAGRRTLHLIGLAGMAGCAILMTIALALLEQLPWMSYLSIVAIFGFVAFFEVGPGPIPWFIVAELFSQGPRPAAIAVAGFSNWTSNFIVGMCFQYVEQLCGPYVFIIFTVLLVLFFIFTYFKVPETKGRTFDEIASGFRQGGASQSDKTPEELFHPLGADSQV

SMILES	inhibition [1]	inhibition [2]	inhibition [3]
COc1ccc2[nH]ccc(=NN=Cc3ccc(F)cc3)c2c1	2.33%	-0.63%	-0.34%
O=C(Nc1ccc(Cl)cc1)c1cc(Cl)ccc1NC(=O)C1CCc2ccccc2O1 (stereo not given)	5.48%	2.53%	1.56%
Cc1[nH]c2cc(F)ccc2c(=O)c1Cc1ccc(Cl)cc1.Cc1[nH]c2cccc(F)c2c(=O)c1Cc1ccc(Cl)cc1	23.5% and 29.2%	37.3% and 55.7%	14.3% and 15%
O=C(/C=C/c1ccc(Cl)c(Cl)c1)NCCCCCN1CCC(NC(=O)Nc2ccc(C(F)(F)F)cc2)C1 (stereo not given)	-0.17%	-0.88%	-3.22%
COc1ccc(CNC2CCN(C)CC2)cc1-c1ccc(S(=O)(=O)NCc2ccccc2)c(F)c1	-0.66%	-0.53%	-1.2%
COc1ccc(CC2(c3ccc(F)cc3)N=C(N)N(CCCc3ccc(F)c(F)c3)C2=O)cc1 (stereo not given)	2.06%	5.53%	3.88%
CN1CCN(Cc2cccc(-c3ccc4c(Nc5ccc(F)cc5Cl)ccnc4c3)c2)CC1	4.11%	6.5%	3.82%
CC(C)COc1ccc(Cl)cc1Cc1nc(-c2nc3ccc(CN4CCCCC4)cc3[nH]2)co1	4.83%	3.69%	2.91%
CCCCCCn1c(Sc2ccc(C#N)c([N+](=O)[O-])c2)nnc1-c1ccc(N(C)C)cc1	17.6%	16.1%	15.3%
CCN(CC(C)O)C(=O)c1ccc(-c2cccc(-c3nc4cccc(C)c4[nH]3)c2)cc1 (stereo not given)	0.34%	1.63%	0.11%
Cc1ccc(Nc2nc(N/N=C/c3cccc([N+](=O)[O-])c3)nc(Nc3ccccc3)n2)c(C)c1	2.34%	1.33%	-0.87%
COc1ccc2nccc([C@@H](O)CN3CCC(NC(=O)c4ccc(CN5CCN(c6cccc(C)c6)CC5C)cc4)CC3)c2c1 (stereo not given in full)	4.12%	1.46%	-3.5%
COc1ccc(CNC(=O)NC2CCN(c3ccnc(Nc4cc(OC)c(OC)c(OC)c4)n3)C2)cc1 (stereo not given)	1.55%	5.45%	-1.15%
OC1CCN(c2cc(-c3ccccn3)nc(-c3ccccn3)n2)CC1	-1.43%	2.02%	-4.46%
O=C(CC1CCCCC1)NCC(NCCCNc1cc(=O)c2ccccc2[nH]1)c1cc(Br)cc(Br)c1 (stereo not given)	3.89%	-1.16%	2.63%
CCc1cc(OC)ccc1C1CCN(CCCCNC(=O)c2ccc(NC(=O)c3ccc(Cl)cc3)cc2)CC1	3.47%	5.73%	-1.82%
Cn1nc(-c2ccc(NC(=O)Nc3cc(C(F)(F)F)ccc3F)c(F)c2)c2cnc(NCCCN3CCOCC3)nc21	6.47%	6.96%	7.47%
Cc1ccc(NC(=O)Nc2ccc(Cn3ncc(N4CCCNCC4)c(Cl)c3=O)cc2)cc1	2.01%	4.54%	1.32%
c1ccc2c(c1)ncn2-c1ccnc(Nc2ccncc2)n1	6.4%	6.42%	6.75%
COc1ccc2nccc([C@@H](O)CNCCCN(C)CCOc3cc(F)cc(F)c3)c2c1	6.85%	7.45%	6.99%
COc1ccc2nccc([C@@H](O)CN3CCC(NCc4nc5ccc(F)cc5[nH]4)CC3)c2c1	2.34%	1.93%	2.2%
Cc1nnc(Sc2ncnc3scc(-c4ccc(F)cc4)c23)s1	2.38%	3.03%	1.02%
Cc1cc(O)c(-c2ccc(OCc3ccc(Cl)cc3)cc2)c(C)n1	0.84%	0.22%	-0.29%
O=C(Nc1cc(Cl)ccc1-n1cncn1)C1(c2ccccc2)CC1	2.59%	6.43%	5.68%

SMILES	inhibition [1]	inhibition [2]	inhibition [3]
O=C(Nc1cccc(CN2CCN(Cc3cccc(O)c3)CC2)c1)c1cc2ccccc2s1	3.62%	3.45%	3.74%
Nc1ccc(-c2nc3c(ccc4ccccc43)[nH]2)cc1	2.25%	1.85%	0.2%
N=C(N)NN=Cc1ccc2c(ccc3ccccc32)c1	7.03%	8.19%	3.76%
Cc1ccc(-c2cc(C(=O)Nc3ccc(S(=O)(=O)N(C)Cc4ccccc4)cc3)[nH]n2)c(O)c1	0.95%	0.3%	1.49%
COc1ccc2c(c1)CC1CN(CCCCNC(=O)c3ccc(NC(=O)c4cc(Cl)cc(Cl)c4)cc3)CCN1C2 (stereo not given)	3.25%	4.38%	3.79%
O=C(c1cc2cccc([N+](=O)[O-])c2[nH]1)N1CCC(CCN2CCC(c3c[nH]c4ccccc34)CC2)CC1	1.52%	12.8%	2.6%
c1ccc(CNc2nc(NCCN3CCCCC3)nc3ccccc23)cc1	10.2%	11.1%	4.27%
CC(=O)c1ccc(NC(=O)Nc2ccc(N(C)c3ccnc(Nc4cccc(CS(C)(=O)=O)c4)n3)cc2)cc1	-0.18%	0.54%	4.04%
OCCNc1nc(Nc2ccc(F)cc2)nc2ccccc12	3.51%	3.35%	2.07%
Cc1ccc(C(NC(=O)c2ccccc2)c2ccc3cccnc3c2O)cc1 (stereo not given)	4.29%	6.5%	-0.04%
O=C(Nc1cccc(F)c1)N1CCC(NS(=O)(=O)c2ccc(Br)cc2)CC1	4.47%	4%	2.63%
CCCNC[C@@H](O)[C@H](Cc1ccccc1)NC(=O)c1cc2c3c(c1)c(CC)cn3CCS(=O)(=O)N2C	-2.56%	0.74%	0.44%
CC(C)C(NC(=O)c1c(F)cccc1F)C(=O)Nc1ccc(Cc2nc3ccccc3s2)cc1 (stereo not given)	-1.47%	2.55%	1.42%
NOCCCCOc1ccc(Br)cc1	3.74%	5.13%	2.59%
COc1cccc(C(=O)OC2=C3CCC(=O)C3(C)CCC2=O)c1 (stereo not given)	5.35%	4.65%	6.31%
O=C(Cn1c(SCc2cccc(F)c2F)cc(=O)c2ccccc21)N(Cc1ccc(-c2ccc(C(F)(F)F)cc2)cc1)C1CCN(CCO)CC1	-0.08%	-0.44%	-1.32%
CC(C)NCc1ccc(-c2cccc(NC(=O)c3cccc(Cl)c3)c2)cc1	17.7%	12.9%	10.7%
N#CC1(c2ccccc2)CCN(c2nc(NCCCN3CCCC3=O)nc(N3CCCC4CCCCC43)n2)CC1 (stereo not given)	2.11%	2.3%	-0.55%
COc1ccc(-c2nc3c(N)nc(N)nc3nc2C(C)C)cc1	15.6%	30.7%	21.4%
CC/N=C(/NCCCCCCN/C(=N/CC)NCc1ccccc1)NCc1ccccc1	0.49%	-0.55%	-2.09%
Cc1ccc(-c2csc(C)n2)c(C)c1	1.21%	2.19%	2.4%
COc1cccc(NC(=O)Nc2ccc(-c3oc(C(=O)NCC(c4ccccc4)N(C)C)cc3-c3ccncc3)cc2)c1 (stereo not given)	5.08%	3.73%	3.18%
CC(CCc1ccccc1)NCC(O)c1cccc(C(F)(F)F)c1 (stereo not given)	5.1%	5.17%	3.76%
CCCN(CCC)C(=O)c1cc(C(=O)N[C@@H](Cc2ccccc2)[C@H](O)CNC2CC2)cc(N2CCCCS2(=O)=O)c1	2.88%	2.88%	1.62%

SMILES	inhibition [1]	inhibition [2]	inhibition [3]
Cc1cc(N2CCN(CC3CCN(C)CC3)CC2)nc(Nc2ccc(Cl)cc2)n1	0.56%	0.64%	2.21%
CCOc1ccc2c(=NN=Cc3ccccc3F)cc(C)[nH]c2c1	1.77%	1.33%	-0.43%
COc1ccc(-c2cnc3ccc(NCc4ccc(F)cc4)nn23)cc1OC	4.06%	4.1%	1.96%
CN1CCN(CCCN(Cc2cccc(-c3cccc(CNC4CCCC4)c3)c2)C(=O)CCC2CCCC2)CC1	-0.12%	-0.45%	0.45%
N#Cc1ccc(S(=O)(=O)N2C(c3cccc([N+](=O)[O-])c3)C(C(=O)c3ccccc3)N(C3CCCCC3)C2c2cccc([N+](=O)[O-])c2)cc1 (stereo not given)	7.88%	7.58%	7.58%
Cc1cc(N[C@@H](Cc2ccccc2)C(=O)NCCOc2ccccc2)nc(NCCc2cccs2)n1	8.11%	7.52%	6.47%
Oc1ccc2c(c1NCC1CCCCC1)CCCC2	2.5%	2.89%	1.57%
CCN(CC)CCN(Cc1ccc(-c2ccc(C(F)(F)F)cc2)cc1)C(=O)Cn1c(CCc2cccc(F)c2F)cc(=O)c(C)c1C	11.5%	8.35%	3.62%
CN(C)CCNC(=O)c1ccc(-c2cnc3ccc(NCc4ccc(Cl)c(Cl)c4)nn23)cc1	-1.43%	-1.29%	11.1%
CC(C)(C)c1ccc(CNC(=O)c2ccc(CNC3CCC(N)CC3)s2)cc1 (stereo not given)	-0.19%	0.91%	0.31%
COc1ccc(C(=C(C)CC(C)C(=O)O)c2ccccc2)cc1 (stereo not given)	-0.12%	-0.23%	0.28%
NS(=O)(=O)c1cccc(-c2ccc3ncc(N4CCOCC4)nc3c2)c1	1.24%	2.84%	-0.09%
CCC[C@@H]([C@@H](CC1CCCCC1)C(=O)N[C@H](C(=O)Nc1nccs1)C(C)(C)SCCNC(=O)OCc1ccccn1)N(O)C=O	-3.15%	-0.71%	8.17%
CCc1sc(CN(CCCNc2cc(=O)c3ccccc3[nH]2)Cc2sc(CC)c(Br)c2-c2ccsc2)c(-c2ccsc2)c1Br	3.98%	4.16%	5.33%
c1ccc(C(c2cccs2)N2CCN(Cc3ccc(OCCCN4CCCCC4)cc3)CC2)cc1 (stereo not given)	7.65%	6.22%	5.51%
Nc1cccc(CNCc2cccc(-c3cccc(-c4nc5cc(F)ccc5[nH]4)c3)c2)c1	0.35%	0.35%	-0.66%
O=C(Nc1ccc(OC2CCN(Cc3ccsc3)C2)c(Cl)c1)c1ccc(F)cc1 (stereo not given)	0.29%	0.51%	0.32%
COc1c(C2CCN(CCCCNC(=O)c3ccc(-c4ccc(Cl)cc4)c(OCCN(C)C)c3)CC2)ccc2c1CCCC2	9.22%	14.4%	18.8%
CCOC(=O)N1NC(=O)N(c2ccccc2)C1(c1ccccc1)c1ccccc1	2.45%	1.19%	2.17%
COc1cc(C)nc2ccc(NC(=O)c3ccc(C(=O)Nc4ccc5nc(C)cc(OC)c5c4)cc3)cc12	-1.93%	-1.5%	1.25%
COc1ccc2nccc(N3CCC(O)(CCNCc4ccc5c(n4)NC(=O)CS5)CC3)c2n1	7.13%	8.14%	7.92%
NCC(=O)Nc1cccc(Nc2nccc(-c3c(-c4cccc(NC(=O)c5ccccc5)c4)nn4ccccc34)n2)c1	3.36%	7.49%	1.14%
